Columns and labels:
Conditions in all cases: concentration: 1 μM,replicates: in singlicate; n = 1
PRKD3 = system: PRKD3
PRKG1 = system: PRKG1
PRKG2 = system: PRKG2
PRKR = system: T1, PRKR
T1 construct: gene EIF2AK2

PRKX = system: PRKX
PRP4 = system: PRP4
PYK2 = system: T2, PYK2
T2 construct: gene PTK2B

QSK = system: QSK
RAF1 = system: RAF1
RET = system: RET
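Further: KINOMEscan kinase panel screen.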

Row | SMILES | %Inh (PRKD3) | %Inh (PRKG1) | %Inh (PRKG2) | %Inh (PRKR) | %Inh (PRKX) | %Inh (PRP4) | %Inh (PYK2) | %Inh (QSK) | %Inh (RAF1) | %Inh (RET)
1 | C[C@H]1Oc2cc(cnc2N)-c2c(nn(C)c2C#N)CN(C)C(=O)c2ccc(F)cc21 | 8% | 0% | 10% | 0% | 7% | 0% | 99.6% | 0% | 0% | 22%
2 | Cl.Cl.Nc1nc(-c2ccc3c(N)n[nH]c3c2)cc(N2CCCC(NC(=O)c3ccccc3)C2)n1 (stereo not drawn) [GSK2286775] | 0% | 0% | 38% | 5% | 83% | 36% | 15% | 0% | 9% | 0%
3 | O=C(NCCNc1ccnc(NCc2ccc(F)cc2)n1)c1cc2ccccc2s1 [GSK1379944] | 100% | 22% | 0% | 0% | 19% | 18% | 14% | 7% | 11% | 79%
4 | Cl.Cl.NC[C@H](Cc1ccc(C(F)(F)F)cc1)NC(=O)c1cc(Br)c(-c2ccnc3[nH]ccc23)s1 [GSK1487252] | 81% | 98.1% | 98.7% | 0% | 96% | 22% | 13% | 14% | 10% | 74%
5 | O=C(NCCCN1CCOC1=O)c1cnc(NCc2cc(Cl)ccc2Cl)nc1NC1CCCC1 | 0% | 13% | 21% | 4% | 0% | 1% | 0% | 0% | 7% | 22%
6 | C[C@@H](Oc1cc(-c2cnn(C3CCNCC3)c2)cnc1N)c1c(Cl)ccc(F)c1Cl | 63% | 0% | 3% | 26% | 35% | 0% | 80% | 0% | 0% | 
7 | Cc1cc(C(=O)Nc2ccc(Oc3ccc4nc(NC(=O)C5CC5)cn4n3)cc2)nn1-c1ccccc1 | 0% | 8% | 6% | 18% | 0% | 0% |  | 0% | 75% | 81%
8 | CC(C)Nc1cc(-c2ccc3c(N)n[nH]c3c2)nc(N)n1 [GSK2221681] | 0% | 0% | 42% | 0% | 79% | 7% | 0% | 0% | 0% | 0%
9 | CCn1c(-c2nonc2N)nc2c(C#CC(C)(C)O)nc(OCCN)cc21.Cl.Cl [GSK902056] | 37% | 39% | 97% | 0% | 91.6% | 8% | 9% | 23% | 0% | 23%
10 | CN(C)CCOc1ccc(-c2cc(-c3c[nH]nc3-c3ccccn3)ccn2)cc1 [GW835314] | 91.5% | 0% | 12% | 0% | 0% | 0% | 0% | 9% | 28% | 36%
11 | Cc1occc1-c1nc(N)c(OC[C@@H](N)Cc2c[nH]c3ccccc23)cc1-c1cc2c(C)n[nH]c2cn1 [GSK1660450] | 100% | 78% | 96.2% | 0% | 79% | 0% | 0% | 90.4% | 0% | 23%
12 | Cl.Oc1cc(-c2nc(-c3ccccc3)[nH]c2-c2ccncc2)ccc1Cl [SB-386023] | 0% | 15% | 0% | 0% | 0% | 0% | 6% | 33% | 97.9% | 66%
13 | CNC(=O)c1ccccc1Sc1ccc2c(/C=C/c3ccccn3)n[nH]c2c1 | 0% | 0% | 0% | 0% | 9% | 0% | 20% | 0% | 3% | 
14 | NC(=O)c1cc(-c2ccccc2)cc2c(C3CCNCC3)c[nH]c12 [GSK301362] | 29% | 5% | 0% | 0% | 36% | 2% | 37% | 13% | 3% | 7%
15 | CN(C)CC(O)COc1ccc(Nc2nccc(-c3cnn4nc(N5CCOCC5)ccc34)n2)cc1 (stereo not drawn) [GW767488] | 93.6% | 0% | 50% | 59% | 8% | 2% | 29% | 43% | 6% | 17%
16 | CCN(CC)CCOc1ccc(Nc2ncc3cc(-c4c(Cl)cccc4Cl)c(=O)n(C)c3n2)cc1 [SB-601273] | 100% | 0% | 9% | 18% | 0% | 31% | 56% | 95.6% | 97% | 100%
17 | COc1ccc(C[C@@H](CN)NC(=O)c2cc(Br)c(-c3ccnc4[nH]ccc34)s2)cc1.Cl.Cl [GSK1389063] | 94.4% | 98.7% | 98.9% | 1% | 94.2% | 18% | 47% | 0% | 5% | 98.4%
18 | Cc1cc2cn[nH]c2cc1-c1cccc2c(N)c(C(N)=O)nnc12 | 84% | 0% | 23% | 2% | 20% | 6% | 27% | 15% | 0% | 19%
19 | CCN(CC)CCCCNc1ncc2cc(-c3c(Cl)cccc3Cl)c(NC(=O)NC(C)(C)C)nc2n1 | 25% | 2% | 7% | 0% | 0% | 0% | 4% | 39% | 87% | 96.5%
20 | C[C@@H]1CCN(C(=O)CC#N)C[C@@H]1N(C)c1ncnc2[nH]ccc12 | 14% | 14% | 0% | 0% | 0% | 0% |  | 0% | 0% | 
21 | Cc1ccc(-n2nc(C(C)(C)C)cc2NC(=O)Nc2ccc(OCCN3CCOCC3)c3ccccc23)cc1 [GW839464] | 16% | 0% | 3% | 8% | 0% | 15% |  | 1% | 26% | 54%
22 | Cc1n[nH]c2ccc(-c3cc(OC[C@@H](N)Cc4ccccc4)cnc3-c3ccoc3)cc12.O=C(O)C(F)(F)F.O=C(O)C(F)(F)F [GSK507358] | 100% | 0% | 0% | 4% | 84% | 27% | 40% | 5% | 0% | 8%
23 | C=CC(=O)Nc1cc2c(Nc3ccc(F)c(Cl)c3)ncnc2cc1OCCCN1CCOCC1 [GW781483] | 0% | 0% | 31% | 0% | 0% | 0% | 1% | 1% | 0% | 38%
24 | Nc1nc(Nc2ccccc2)cc(-c2ccc3c(N)n[nH]c3c2)n1 [GSK2225749] | 0% | 12% | 45% | 3% | 57% | 60% | 0% | 0% | 0% | 6%
25 | Cc1ccc2c(-c3ccncc3)c(-c3ccc(F)cc3)nn2c1.Cl [GW461484] | 50% | 30% | 18% | 0% | 0% | 0% | 0% | 1% | 19% | 14%
26 | Cl.Cl.NC[C@H](CC1CCCCC1)NC(=O)c1cc(Br)c(-c2ccnc3[nH]ccc23)s1 [GSK1581427] | 82% | 99.3% | 98.5% | 0% | 96.2% | 78% | 20% | 5% | 2% | 25%
27 | CC(C)N1C(=O)Cc2cc(Nc3ncc(C(F)(F)F)c(NCc4cccc(S(C)(=O)=O)c4)n3)ccc21 | 0% | 0% | 8% | 0% | 0% | 25% | 22% | 0% | 0% | 86%
